Measurements from PubChem BioAssay (NCATS).
Where “and” joins values, the source holds several entries; their conditions need not be identical. Equal entries are not always repeated. Results filed as inconclusive are left out. Calls of active or inactive are those of the source. Unless noted, calls follow the shape of the dose curve; as a rule, active = well fitted curve in the direction sought with a large enough effect; inconclusive = small, poorly fitted or top-dose-only effect, or another doubt; inactive = no such curve, though single readings can be large; an effect the other way counts as inactive or inconclusive.

Legend:
[1] = qHTS to identify inhibitors of the type 1 interferon - major histocompatibility complex class I in skeletal muscle: primary screen against the NCATS Pharmaceutical Collection (AID 1347407);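 also: luminescence of HiBiT knocked into endogenous HLA-B as interferon-induced MHC class I level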; also: potency is read from the fitted curve at half-maximal effect
Procedure, shortened: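 Compounds […] were added to CRISPR-engineered HLA-B-HiBiT C25cl48 human myoblasts with 4.0 ng/ml IFN-beta. After 24 hrs at 37 C, cells were lysed and HiBiT luminescence measured.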

[2] = target: Protein phosphatase 1D (Homo sapiens) (UniProt O15297); assay: RapidFire Mass Spectrometry qHTS Assay for Modulators of WT P53-Induced Phosphatase 1 (WIP1) (AID 1347424);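 also: amount of dephosphorylated VEPPL-S-QETFS peptide product formed by WIP1; series mostly up to about 63 µM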
Procedure, shortened: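 10 nM WIP1 + cpd, 1 h RT; + 2 uM VEPPL-pS-QETFS, 5 min RT; stop 0.5% formic acid; labelled product standard 1 uM; RapidFire MS. Buffer 50 mM Tris pH 7.5, 30 mM MgCl2, 1 mM TCEP.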

[3] = target: Protein phosphatase 1D (Homo sapiens) (UniProt O15297); assay: Rhodamine-PBP qHTS Assay for Modulators of WT P53-Induced Phosphatase 1 (WIP1) (AID 1347425)
Procedure, shortened: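 5 nM WIP1 + 10 uM Rh-PBP, 50 mM Tris pH 7.5, 30 mM MgCl2, 1 mM TCEP, 0.1 mM EGTA, BSA; cpds pinned, 1 hr RT; + 10 uM phosphopeptide; fluorescence 1-min reads x 11 min; delta = f1 - f0.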

[4] = Primary qHTS for inhibitors of SARS-S pseudo-typed particle cell entry (AID 1479145; calls by dose curve; also: nearly all actives have a fitted effect of over 45% in size; also: potency is read from the fitted curve at half-maximal effect)
[5] = Primary qHTS for Huh7 cytotoxicity: counterscreen for inhibitors of MERS-S pseudotyped particle cell entry (AID 1479147; calls by dose curve; also: potency is read from the fitted curve at half-maximal effect)
[6] = Primary qHTS for inhibitors of MERS-S pseudo-typed particle cell entry (AID 1479149; calls by dose curve; also: nearly all actives have a fitted effect of over 60% in size)
[7] = Primary qHTS for Vero E6 cytotoxicity: counterscreen for inhibitors of SARS-S pseudo-typed particle cell entry (AID 1479150; calls by dose curve; also: potency is read from the fitted curve at half-maximal effect)
[8] = target: Calcium and integrin-binding protein 1 (Homo sapiens) (UniProt Q99828); assay: Primary qHTS for Identification of Calcium Integrin Binding Protein 1 (CIB1) Competitor (AID 1508620); also: potency is read from the fitted curve at half-maximal effect
Procedure, shortened: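 CIB1-GST (1 uM final) and compound incubated 15 min at room temperature before adding FITC-alphaIIb peptide tracer (100 nM final). Competition for binding read by fluorescence polarization (ex 480, em 540) after another 15 min at room temperature.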

[9] = Counterscreen qHTS for small molecule stabilizers of the endoplasmic reticulum resident proteome: GLuc-NoTag assay (AID 1508627); also: potency is read from the fitted curve at half-maximal effect
Procedure, shortened: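 Luminescence of Gaussia luciferase secreted into the medium (coelenterazine, 0.07x final, unlysed cells) was the read-out. Human SH-SY5Y neuroblastoma cells constitutively secreting untagged GLuc received compound for 19 h, then 100 nM thapsigargin for 4 h.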

[10] = Confirmatory qHTS for small molecule stabilizers of the endoplasmic reticulum resident proteome: Secreted ER Calcium Modulated Protein (SERCaMP) assay (AID 1508628); also: nearly all actives have a fitted effect of over 40% in size; also: potency is read from the fitted curve at half-maximal effect
Procedure, shortened: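 We seeded SH-SY5Y-GLuc-SERCaMP cells, added compounds (three concentrations in the primary run, eleven up to 76.6 uM in confirmation), incubated 16 h, depleted ER calcium with thapsigargin, and read luciferase 4 h later.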

[11] = Primary qHTS for inhibitors of La Crosse Virus (LACV) - induced cell death in SH-SY5Y cells (AID 1508616);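 also: top concentration of the series differs between compounds; higher means more rescue of cells from virus-induced death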
Procedure, shortened: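 Luminescent ATP readout (ATPLite 1step, 5 min room temperature) measured rescue from LACV-induced death after 6 days of infection at 0.01 MOI; normalized to infected DMSO wells and uninfected DMSO wells.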

[12] = qHTS to identify inhibitors of the type 1 interferon - major histocompatibility complex class I in skeletal muscle: primary screen against the NCATS Mechanism Interrogation Plate v5.0 (MIPE) Libary (AID 1347411); also: nearly all actives have a fitted effect of over 65% in size; also: potency is read from the fitted curve at half-maximal effect
Procedure, shortened: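 Immortalized human C25cl48 myoblasts with HiBit knocked into endogenous HLA-B*08:01 were stimulated with 4.0 ng/ml IFN-beta and exposed to compounds (11-point 1:3 titration, top 46 uM final) for 24 hrs at 37 C; HiBiT lytic luminescence measured.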

[13] = qHTS for inhibitors of adenylyl cyclases using a fission yeast platform: a pilot screen against the NCATS LOPAC library (AID 1347410)
Procedure, shortened: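 GFP from fbp1-GFP reporter, read by Acumen laser cytometry, indicates AC inhibition in fission yeast expressing AC9, GNAS and PDE4D2. Cells grown 18 h in the dark at 30C with compounds, final up to 57 uM.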

[14] = Validation qHTS assay for inhibitors of Activation Induced Cytidine Deaminase (AID): UDG Counterscreen signal (AID 1347427)
Procedure, shortened: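 Counterscreen read of UDG activity (2 U/mL, 4/3x) in the FRET deamination format with AID (1 uM, 4/3x), DJC20/DJC23 substrates (250 nM, 4x), 4 h at room temperature. NaOH stop, fluorescence at 560 ex/665 em.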

[15] = target: Single-stranded DNA cytosine deaminase (Homo sapiens) (UniProt Q9GZX7); assay: Validation qHTS assay for inhibitors of Activation Induced Cytidine Deaminase (AID): AID signal (AID 1347429)
Procedure, shortened: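 AID and UDG were combined and compounds added at final up to 114 uM, then DJC20/DJC23 FRET substrate was added for 4 hr at room temperature. NaOH was then added for 30 min before fluorescence was read at 540/590 nm.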

[16] = target: Calcium and integrin-binding protein 1 (Homo sapiens) (UniProt Q99828); assay: Validation qHTS for Identification of Calcium Integrin Binding protein 1 (CIB1) Competitor (AID 1508618)
Procedure, shortened: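 Displacement of FITC-alphaIIb peptide (100 nM) from CIB1-GST (1 uM) is monitored by polarization in quantitative HTS format; buffer carries 5 mM CaCl2 and 125 mM NaCl at pH 7.4, incubations are at room temperature.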

Measured: Potency

Calcium and integrin-binding protein 1 (Homo sapiens), sequence (Q99828 whole entry, looked up): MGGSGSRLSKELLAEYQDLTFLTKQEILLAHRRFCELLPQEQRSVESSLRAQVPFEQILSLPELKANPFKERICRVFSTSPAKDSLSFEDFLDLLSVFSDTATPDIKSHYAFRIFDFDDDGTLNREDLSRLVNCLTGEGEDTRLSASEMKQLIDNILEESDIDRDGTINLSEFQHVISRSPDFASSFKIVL
Protein phosphatase 1D (Homo sapiens), sequence (O15297 whole entry, looked up): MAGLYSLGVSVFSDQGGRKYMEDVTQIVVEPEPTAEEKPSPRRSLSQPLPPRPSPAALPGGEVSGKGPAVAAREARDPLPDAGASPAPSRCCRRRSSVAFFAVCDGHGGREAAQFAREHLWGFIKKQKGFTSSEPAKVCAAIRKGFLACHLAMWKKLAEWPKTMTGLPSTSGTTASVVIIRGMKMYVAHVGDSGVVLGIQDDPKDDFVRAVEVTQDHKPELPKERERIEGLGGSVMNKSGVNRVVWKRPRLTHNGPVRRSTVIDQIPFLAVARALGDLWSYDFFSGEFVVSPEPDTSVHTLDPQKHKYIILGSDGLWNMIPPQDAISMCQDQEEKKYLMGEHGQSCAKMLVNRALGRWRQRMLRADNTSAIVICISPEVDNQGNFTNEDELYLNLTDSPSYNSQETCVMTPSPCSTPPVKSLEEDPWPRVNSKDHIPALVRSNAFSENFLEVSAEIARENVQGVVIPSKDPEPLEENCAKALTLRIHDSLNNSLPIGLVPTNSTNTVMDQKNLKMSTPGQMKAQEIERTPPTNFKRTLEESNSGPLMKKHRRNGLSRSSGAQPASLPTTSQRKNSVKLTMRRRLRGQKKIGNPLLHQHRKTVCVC
Single-stranded DNA cytosine deaminase (Homo sapiens), sequence (Q9GZX7 whole entry, looked up): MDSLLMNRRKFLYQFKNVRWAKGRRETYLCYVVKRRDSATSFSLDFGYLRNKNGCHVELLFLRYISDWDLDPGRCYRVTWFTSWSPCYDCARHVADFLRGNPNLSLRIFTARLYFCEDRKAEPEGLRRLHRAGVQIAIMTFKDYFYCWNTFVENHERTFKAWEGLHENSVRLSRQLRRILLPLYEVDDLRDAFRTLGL

Cc1c(Cl)c(=O)oc2cc(OP(=O)(OCCCl)OCCCl)ccc12
not listed: [11] | [12] | [13] | [14] | [15] | [16]
inactive: all other assays above

CC1=C2[C@H]3OC(=O)[C@@H](C)[C@@H]3CC[C@@]2(C)C=CC1=O
inactive: [1] | [2] | [3] | [4] | [5] | [6] | [7] | [11] | [8]

Cc1cccc(Cc2cnc[nH]2)c1C
inactive: [1] | [2] | [3] | [4] | [5] | [6] | [7] | [11] | [8]

C[C@@H]1C[C@@H]([C@H](O)CC2CC(=O)NC(=O)C2)C(=O)[C@@H](C)C1
inactive: [2] | [3] | [11] | [8]
active: [1] 374 nM | [12] 262 nM | [9] 1.58 µM and 1.12 µM | [10] 224 nM

CC(C)[N+](C)(CCC(C(N)=O)(c1ccccc1)c1ccccc1)C(C)C
inactive: [1] | [2] | [3] | [4] | [5] | [6] | [7] | [11] | [8]

CCOC(=O)C1(c2ccccc2)CCN(CCc2ccc(N)cc2)CC1
inactive: [1] | [2] | [3] | [4] | [5] | [6] | [7] | [11] | [8]

COc1ccc(CN2CCNCC2)c(OC)c1OC
inactive: [1] | [2] | [3] | [4] | [5] | [6] | [7] | [11] | [8]

O=c1n(Cl)c(=O)n(Cl)c(=O)n1Cl
inactive: [1] | [2] | [3] | [4] | [5] | [7] | [11] | [8]

COP(=S)(OC)Oc1ccc(S(N)(=O)=O)cc1
inactive: [1] | [2] | [3] | [4] | [5] | [6] | [7] | [11] | [8]

O=C(O)c1nn(Cc2ccc(Cl)cc2Cl)c2ccccc12
inactive: [1] | [13] | [12] | [14] | [15] | [11] | [16] | [8]

C[C@]12CC[C@H](O)CC1=CC[C@@H]1[C@@H]2CC[C@]2(C)C(=O)CC[C@@H]12
not listed: [9] | [10] | [13] | [14] | [15] | [16]
inactive: all other assays above

CN(C)C(=O)Oc1cc(OC(=O)N(C)C)cc(C(O)CNC(C)(C)C)c1 (centres undefined)
inactive: [1] | [2] | [3] | [4] | [5] | [6] | [7] | [11] | [8]

COc1ccc(C(=O)N2CCCC2=O)cc1
not listed: [9] | [10]
inactive: all other assays above

O=C(O)Cc1ccccc1
inactive: [1] | [2] | [3] | [4] | [5] | [6] | [7] | [11] | [8]

COP(=O)(OC)OC=C(Cl)Cl
inactive: [1] | [2] | [3] | [4] | [5] | [6] | [7] | [11] | [8]

CCCCC1C(=O)NC(=O)N(C2CCCCC2)C1=O (centres undefined)
inactive: [1] | [2] | [3] | [4] | [5] | [6] | [7] | [8]

CC(Cc1ccccc1)NCc1ccccc1Cl (centres undefined)
inactive: [1] | [2] | [3] | [4] | [5] | [6] | [7] | [11] | [8]

CC1COC2(c3ccccc3Cl)c3cc(Cl)ccc3NC(=O)CN12 (centres undefined)
inactive: [1] | [2] | [3] | [4] | [5] | [6] | [7] | [8]

COP(=O)(OC)C(O)C(Cl)(Cl)Cl (centres undefined)
inactive: [1] | [2] | [3] | [4] | [5] | [6] | [7] | [11] | [8]

CCC1(c2cccc(O)c2)CCCCN(C)C1 (centres undefined)
inactive: [1] | [2] | [3] | [4] | [5] | [6] | [7] | [8]

Cc1ccc(N=CN(C)C=Nc2ccc(C)cc2C)c(C)c1
inactive: [1] | [2] | [3] | [4] | [5] | [6] | [7] | [11] | [8]

C[C@@H]1O[C@@H](O[C@@H]2C=C3CC[C@@H]4[C@H](CC[C@]5(C)[C@@H](c6ccc(=O)oc6)CC[C@]45O)[C@@]3(C)CC2)[C@H](O)[C@H](O)[C@H]1O
active: [1] 3.3 nM | [12] 7.4 nM
inactive: [2] | [3] | [4] | [6] | [8]

CN(C)C(=S)SSC(=S)N(C)C
inactive: [1] | [2] | [3] | [6]
active: [4] 708 nM | [5] 891 nM | [7] 891 nM | [8] 39.8 µM

COC(=O)C1=CCCN(C)C1
inactive: [1] | [13] | [2] | [3] | [14] | [15] | [11] | [16] | [8]
